Common to all, as to test: PBM binding z-score (relative to random genomic background probes); higher = stronger binding; sequences stand for … in GC…GCGATTGACAGCGTAGAATGAAGG
Experiment [1] concerns RARb homodimer (NR concentration 270 nM). Summed up: (§1)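 Binding z-scores were set against random background probes. The data came from custom Agilent 4×180K protein-binding microarrays carrying double-stranded probes with 34-nt variable regions, incubated 1 h with ligand-free nuclear receptor dimers. Partner-specific antibodies detected binding, and scanned fluorescence was regression-normalized.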

The subject of experiment [2] is RARg:RXRa (NR concentration 270 nM, RXRa partner concentration 90 nM). In outline: as §1
The subject of experiment [3] is RARg homodimer (NR concentration 270 nM). In outline: as §1
The test system of experiment [4] is RXRa DBDmut IVT, anti-RXR (DBD mutation: RXRa K156A/R161A, NR concentration 90 nM). In outline: as §1
The subject of experiment [5] is RXRa homodimer (NR concentration 180 nM). In outline:
as §1

For experiment [6], the system named is THRa:RXRa (NR concentration 90 nM, RXRa partner concentration 90 nM). Summed up: as §1
Experiment [7] has as its system THRa homodimer (NR concentration 90 nM). In outline: as §1
For experiment [8], the system named is VDR homodimer (NR concentration 270 nM). In outline:
as §1

On to TCTAATAGTTGAAGGGCAACCGACGAGTCCGTTT, for which the PBM binding z-score turned out to be 1.24 in experiment [1]; 0.639 in experiment [2]; 0.887 in experiment [3]; 1.7 in experiment [4]; 0.869 in experiment [5]; 0.0071 in experiment [6]. In addition, the figures for the PBM binding z-score in experiment [7] and in experiment [8] were -0.423 and 1.41, respectively.

Take TCATATAGGTAAATGCTAGGTGAGAGTCCGATCT: the PBM binding z-score stood at 0.0117 in experiment [1]; 0.257 in experiment [2]; 0.032 in experiment [3]; 1.03 in experiment [4]; 0.42 in experiment [5]; 0.935 in experiment [6]. In addition, the results for the PBM binding z-score in experiment [7] and in experiment [8] were -0.108 and 0.216, respectively.

With CGAACTAGCTCAGAACAGGACAGTGAAGGATGAT, the PBM binding z-score in experiment [1] is -0.0575; in experiment [2] it was -0.313; in experiment [3] it was 0.137; in experiment [4], 0.021; in experiment [5] it was -0.191; in experiment [6], -0.173. Further, the PBM binding z-score was -0.29 in experiment [7] and -0.0975 in experiment [8].

In the case of CGTCCAAGTTCATAGGAGGTCAGTGAAGACAGAT, the PBM binding z-score in experiment [1] was found to be 4.1; in experiment [2] it was 4.63; in experiment [3] it was 5.14; in experiment [4], 4.98; in experiment [5], 3.69; in experiment [6], 4.73. For the same sequence, the PBM binding z-score in experiment [7] was found to be 1.52; in experiment [8], 6.53.

As for AGAATGAGGTTATTAAGATCAGTGAATTGCGGTC, the PBM binding z-score was 0.636 in experiment [1]; 1.21 in experiment [2]; 0.905 in experiment [3]; 2.02 in experiment [4]; 1.67 in experiment [5]; 2.17 in experiment [6]. For the same sequence, the PBM binding z-score in experiment [7] was 0.753; in experiment [8], 1.09.

For TAGAGTAGGTTAGTCGGGGCATTCAGCCAACATA, the PBM binding z-score in experiment [1] is 0.711; in experiment [2], 0.539; in experiment [3], 0.52; in experiment [4] it was -0.0578; in experiment [5], 0.327; in experiment [6] it was 1.42. Moreover, the PBM binding z-score in experiment [7] was 0.443; in experiment [8], 1.03.

For GGAACGAGGGCAAGTTGATAGGAGAGTTTGATGG, the PBM binding z-score in experiment [1] came out at 1.61; in experiment [2], 1.72; in experiment [3], 2.08; in experiment [4], 2.4; in experiment [5], 0.681; in experiment [6], 1.27. Also, the PBM binding z-score in experiment [7] worked out at 0.249; in experiment [8], 2.23.

The record behind these values is the supplement of paper PMC6555819.
